# Experimental data published in PubChem BioAssay (NCATS).
# “And” between values parts separate entries of the source, which are not always exact repeats. Equal entries are not always repeated. Inconclusive results are not listed. A call without a number means that no potency is given here. Some compounds were tested as several samples or in several runs, with calls that do not always agree. Values without a mark were called inactive. The source made the active and inactive calls. Calls come from the whole dose curve; as a rule, active = well fitted curve in the direction sought with a large enough effect; inconclusive = small, poorly fitted or top-dose-only effect, or another doubt; inactive = no such curve, though single readings can be large; an effect the other way counts as inactive or inconclusive.
# Assays:
# TAB109 = experiment: qHTS profiling for inhibitors of Plasmodium falciparum proliferation (AID 504749); note: nearly all actives have a fitted effect of over 60% in size; note: potency is the fitted concentration of half-maximal effect; settings: P. falciparum in erythrocytes, SYBR Green DNA, 72 h; series mostly up to 28.7 µM
# In short: (§1)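 SYBR Green fluorescence of parasite DNA, read after lysis and overnight dark incubation, measured growth over 72 h in erythrocyte culture at 0.3% parasitemia and 2.5% hematocrit. Data normalised to DMSO and 0.29 uM artemisinin, with plate-drift correction.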
# TAB113 = experiment: as above; settings: P. falciparum in erythrocytes, SYBR Green DNA, 72 h; series mostly up to 28.7 µM
# In short: as §1
# TAB165 = experiment: as above; settings: P. falciparum in erythrocytes, SYBR Green DNA, 72 h; series mostly up to 28.7 µM
# In short: as §1
# CRL-7250 = normal cell line; experiment: Cytotoxic Profiling of Annotated Libraries Using Quantitative High-Throughput Screening (AID 1296008); settings: Five cell lines viability, CellTiter-Glo ATP luminescence, 48-72 h; max response: hits give low values; note: nearly all actives have a fitted effect of over 60% in size; note: potency is the fitted concentration of half-maximal effect
# In short: (§2)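 Cytotoxicity was measured as CellTiter-Glo ATP luminescence, read after 10 min at room temperature. Compound treatment of the cells lasted 48 or 72 hr at 37 degrees Celsius in a qHTS format.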
# HEK293 = experiment: as above; settings: Five cell lines viability, CellTiter-Glo ATP luminescence, 48-72 h; max response: hits give low values
# In short: as §2
# HaCat [1] = experiment: as above; settings: Five cell lines viability, CellTiter-Glo ATP luminescence, 48-72 h; max response: hits give low values
# In short: as §2
# KB-3-1 = experiment: as above; settings: Five cell lines viability, CellTiter-Glo ATP luminescence, 48-72 h; max response: hits give low values
# In short: as §2
# NIH3T3 [2] = experiment: as above; settings: Five cell lines viability, CellTiter-Glo ATP luminescence, 48-72 h; max response: hits give low values
# In short: as §2
# HACAT [3] = experiment: qHTS assay to identify novel small-molecules to repurpose for Merkel cell carcinoma treatment (AID 1296009); settings: MCC and control cell lines, CellTiter-Glo viability, 72 h; note: nearly all actives have a fitted effect of over 60% in size; note: potency is the fitted concentration of half-maximal effect
# In short: (§3)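 Cell viability, measured as CellTiter-Glo luminescence, was normalized between DMSO and no-cell wells. The cells had been exposed to 8- or 11-point compound dilutions for 72 hr at 37 degree celsius.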
# MCC-13 = experiment: as above; settings: MCC and control cell lines, CellTiter-Glo viability, 72 h; series mostly up to 46 µM
# In short: as §3
# MCC-26 = experiment: as above; settings: MCC and control cell lines, CellTiter-Glo viability, 72 h; series mostly up to 46 µM
# In short: as §3
# MKL-1 = experiment: as above; settings: MCC and control cell lines, CellTiter-Glo viability, 72 h; series mostly up to 46 µM
# In short: as §3
# MKL-2 = experiment: as above; settings: MCC and control cell lines, CellTiter-Glo viability, 72 h; series mostly up to 46 µM
# In short: as §3
# NIH3T3 [4] = experiment: as above; settings: MCC and control cell lines, CellTiter-Glo viability, 72 h; at 44.8 µM (top of the series) unless noted
# In short: as §3
# WaGa = experiment: as above; settings: MCC and control cell lines, CellTiter-Glo viability, 72 h; series mostly up to 46 µM
# In short: as §3
# C33A = experiment: Primary qHTS to identify gynecologic anti-cancer compounds using libraries of approved drugs and bioactive compounds (AID 1345084); settings: Gynecologic cancer cell panel viability, ATPlite luminescence, 48 h; series mostly up to 57.5 µM; note: nearly all actives have a fitted effect of over 55% in size
# In short: (§4)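 Five-concentration response, 48 h; readout is ATP-driven luciferase luminescence.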
# CAOV3 = experiment: as above; settings: Gynecologic cancer cell panel viability, ATPlite luminescence, 48 h; series mostly up to 57.5 µM
# In short: as §4
# HEK293T = experiment: qHTS assay to identify novel small-molecules to repurpose for Merkel cell carcinoma treatment (AID 1296009); settings: MCC and control cell lines, CellTiter-Glo viability, 72 h; at 44.8 µM (top of the series) unless noted; note: nearly all actives have a fitted effect of over 60% in size; note: potency is the fitted concentration of half-maximal effect
# In short: as §3
# UISO = experiment: as above; settings: MCC and control cell lines, CellTiter-Glo viability, 72 h; series mostly up to 46 µM
# In short: as §3
# W2 = experiment: qHTS profiling for inhibitors of Plasmodium falciparum proliferation (AID 504749); note: nearly all actives have a fitted effect of over 60% in size; note: potency is the fitted concentration of half-maximal effect; settings: P. falciparum in erythrocytes, SYBR Green DNA, 72 h; series mostly up to 28.7 µM
# In short: as §1
# [5] = at 44.8 µM (top of the series) unless noted
compound,measurement,setting,value
Cc1cc(C(C#N)c2ccc(Cl)cc2)c(Cl)cc1NC(=O)c1cc(I)cc(I)c1O (configuration not stated),Potency,TAB109,inactive
same,Potency,TAB113,inactive
same,Potency,TAB165,inactive
same,max response,CRL-7250,-2.5%
same,outcome,CRL-7250,inactive
same,Potency,HEK293,23.7 µM (active)
same,max response,HEK293,-12.9%
same,max response,HaCat [1],-17.7%
same,outcome,HaCat [1],inactive
same,outcome,KB-3-1,inactive
same,max response,NIH3T3 [2],-5.52%
same,outcome,NIH3T3 [2],inactive
same,outcome,HACAT [3]; [5],inactive
same,Potency,MCC-13,inactive
same,Potency,MCC-26,inactive
same,Potency,MKL-1,inactive
same,Potency,MKL-2,inactive
same,outcome,NIH3T3 [4],inactive
same,Potency,WaGa,10.6 µM (active)
same,Potency,C33A,inactive
same,Potency,CAOV3,inactive
Cn1cc[nH]c1=S,max response,CRL-7250,4.5%
same,outcome,HEK293,inactive
same,outcome,HaCat [1],inactive
same,max response,KB-3-1,10.2%
same,outcome,NIH3T3 [2],inactive
same,outcome,HACAT [3]; [5],inactive
same,outcome,HEK293T,inactive
same,Potency,MCC-13,inactive
same,Potency,MCC-26,inactive
same,Potency,MKL-1,inactive
same,Potency,MKL-2,inactive
same,outcome,NIH3T3 [4],inactive
same,Potency,UISO,inactive
same,Potency,WaGa,inactive
same,Potency,C33A,inactive
same,Potency,CAOV3,inactive
CN(N=O)C(=O)N[C@@H]1[C@@H](O)[C@H](O)[C@@H](CO)O[C@@H]1O,outcome,CRL-7250,inactive
same,outcome,HEK293,inactive
same,outcome,HaCat [1],inactive
same,max response,KB-3-1,28.6%
same,outcome,NIH3T3 [2],inactive
same,outcome,HACAT [3]; [5],inactive
same,outcome,HEK293T,inactive
same,Potency,MCC-13,inactive
same,Potency,MCC-26,inactive
same,Potency,MKL-1,inactive
same,Potency,MKL-2,inactive
same,outcome,NIH3T3 [4],inactive
same,Potency,UISO,inactive
same,Potency,WaGa,inactive
same,Potency,C33A,inactive
same,Potency,CAOV3,inactive
CCOC(CN1CCN(CC(C)C(=O)c2ccccc2)CC1)c1ccccc1 (configuration not stated),Potency,W2,10.7 µM (active)
same,max response,CRL-7250,-5.72%
same,max response,HEK293,-4.15%
same,max response,HaCat [1],-8.79%
same,outcome,HaCat [1],inactive
same,max response,KB-3-1,0.981% and -11.3%
same,max response,NIH3T3 [2],-6.68%
same,outcome,NIH3T3 [2],inactive
same,outcome,HACAT [3]; [5],inactive [at 17.4 µM]
same,Potency,MCC-13,inactive
same,Potency,MCC-26,inactive
same,Potency,MKL-1,inactive
same,Potency,MKL-2,inactive
same,outcome,NIH3T3 [4],inactive
same,Potency,UISO,inactive
same,Potency,WaGa,inactive
same,Potency,C33A,inactive
same,Potency,CAOV3,inactive
O=C(CCCN1CCN(c2ccccn2)CC1)c1ccc(F)cc1,Potency,TAB109,inactive
same,Potency,TAB113,inactive
same,Potency,TAB165,inactive
same,Potency,W2,inactive
same,max response,CRL-7250,-29%
same,outcome,CRL-7250,inactive
same,max response,HEK293,-14.9%
same,max response,HaCat [1],-5.51% and 4.13%
same,max response,NIH3T3 [2],-7% and 0.386%
same,Potency,MCC-13,inactive
same,Potency,MCC-26,inactive
same,Potency,MKL-1,inactive
same,Potency,MKL-2,inactive
same,Potency,WaGa,inactive
same,Potency,C33A,inactive
same,Potency,CAOV3,inactive
OCC(O)CN1CCN(c2ccccc2)CC1 (configuration not stated),Potency,TAB109,inactive
same,Potency,TAB113,inactive
same,Potency,TAB165,inactive
same,Potency,W2,inactive
same,max response,CRL-7250,0.497% and 1.49%
same,max response,HEK293,-1.21%
same,outcome,HEK293,inactive
same,max response,HaCat [1],-30%
same,max response,KB-3-1,-6.94% and 8%
same,max response,NIH3T3 [2],-1.52%
same,outcome,NIH3T3 [2],inactive
same,outcome,HEK293T,inactive
same,Potency,MCC-13,inactive
same,Potency,MCC-26,inactive
same,Potency,MKL-1,inactive
same,Potency,MKL-2,inactive
same,outcome,NIH3T3 [4],inactive
same,Potency,UISO,inactive
same,Potency,WaGa,inactive
same,Potency,C33A,inactive
same,Potency,CAOV3,inactive
O=C(O)[C@@H]1CSCN1,Potency,TAB109,inactive
same,Potency,TAB113,inactive
same,Potency,TAB165,inactive
same,max response,CRL-7250,-15.8%
same,outcome,HEK293,inactive
same,outcome,HaCat [1],inactive
same,max response,KB-3-1,0.966%
same,outcome,NIH3T3 [2],inactive
same,outcome,HACAT [3]; [5],inactive
same,outcome,HEK293T,inactive
same,Potency,MCC-13,inactive
same,Potency,MCC-26,inactive
same,Potency,MKL-1,inactive
same,Potency,MKL-2,inactive
same,outcome,NIH3T3 [4],inactive
same,Potency,UISO,inactive
same,Potency,WaGa,inactive
same,Potency,C33A,inactive
same,Potency,CAOV3,inactive
[O-][n+]1cccc(CO)c1,Potency,TAB109,inactive
same,Potency,TAB113,inactive
same,Potency,TAB165,inactive
same,Potency,W2,inactive
same,max response,CRL-7250,-1.91%
same,outcome,HEK293,inactive
same,outcome,HaCat [1],inactive
same,max response,KB-3-1,4.61%
same,outcome,NIH3T3 [2],inactive
same,outcome,HACAT [3]; [5],inactive
same,outcome,HEK293T,inactive
same,Potency,MCC-13,inactive
same,Potency,MCC-26,inactive
same,Potency,MKL-1,inactive
same,Potency,MKL-2,inactive
same,outcome,NIH3T3 [4],inactive
same,Potency,UISO,inactive
same,Potency,WaGa,inactive
same,Potency,C33A,inactive
same,Potency,CAOV3,inactive
CCOc1nc2cccc(C(=O)O)c2n1Cc1ccc(-c2ccccc2-c2nn[nH]n2)cc1,Potency,TAB109,inactive
same,max response,CRL-7250,-0.772%
same,outcome,CRL-7250,inactive
same,max response,HEK293,-7.13% and 4.6%
same,max response,HaCat [1],-22.9% and -2.42%
same,max response,KB-3-1,-0.374% and 6.58%
same,max response,NIH3T3 [2],4.21%
same,outcome,NIH3T3 [2],inactive
same,Potency,MCC-13,inactive
same,Potency,MCC-26,inactive
same,Potency,MKL-1,inactive
same,Potency,MKL-2,inactive
same,outcome,NIH3T3 [4],inactive
same,Potency,UISO,inactive
same,Potency,WaGa,inactive
same,Potency,C33A,inactive
O=c1[nH]cnc2c1ncn2[C@@H]1O[C@H](CO)[C@@H](O)[C@H]1O,max response,CRL-7250,-10.1% and -4.73%
same,max response,HEK293,3.98%
same,outcome,HEK293,inactive
same,outcome,HaCat [1],inactive
same,max response,KB-3-1,7.98%
same,outcome,KB-3-1,inactive
same,max response,NIH3T3 [2],0.16%
same,outcome,NIH3T3 [2],inactive
same,outcome,HACAT [3]; [5],inactive
same,outcome,HEK293T,inactive
same,Potency,MCC-13,inactive
same,Potency,MCC-26,inactive
same,Potency,MKL-1,inactive
same,Potency,MKL-2,inactive
same,outcome,NIH3T3 [4],inactive
same,Potency,UISO,inactive
same,Potency,WaGa,inactive
same,Potency,C33A,inactive
same,Potency,CAOV3,inactive
C[C@@H]1CN(c2c(F)c(F)c3c(=O)c(C(=O)O)cn(C4CC4)c3c2F)C[C@H](C)N1,Potency,TAB109,inactive
same,Potency,TAB113,inactive
same,Potency,TAB165,inactive
same,Potency,W2,inactive
same,max response,CRL-7250,-3.49% and -4.42%
same,max response,HEK293,-18.5% and -5.83%
same,outcome,HaCat [1],inactive
same,max response,KB-3-1,-12.7%
same,outcome,KB-3-1,inactive
same,max response,NIH3T3 [2],-2.2% and -0.725%
same,outcome,HACAT [3]; at 9.27 µM (top of the series),inactive
same,outcome,HACAT [3]; at 17.4 µM (top of the series),inactive
same,Potency,MCC-13,inactive
same,Potency,MCC-26,inactive
same,Potency,MKL-1,inactive
same,Potency,MKL-2,inactive
same,Potency,UISO,inactive
same,Potency,WaGa,inactive
same,Potency,C33A,inactive
same,Potency,CAOV3,inactive
